# Sampled rows, rich in hits. Any-hit rate of the full collection: about 1.5%.
# GLD-1 TGE inh: GLD-1-TGE RNA interaction inhibition (C. elegans) | inhibition, % at 5.96 µM | Q17339 | 320,000 compounds, 0.44% hits | AID 2280 | purified GLD-1 + fluorescein TGE RNA, fluorescence polarization;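 active = percent inhibition above a per-plate cutoff, the plate mean of test compounds plus 3 SD, cut at about 30% in these data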;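 note: 0% = DMSO wells with GLD-1 and probe and 100% = wells lacking GLD-1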
# Target sequence (Q17339 whole entry, looked up): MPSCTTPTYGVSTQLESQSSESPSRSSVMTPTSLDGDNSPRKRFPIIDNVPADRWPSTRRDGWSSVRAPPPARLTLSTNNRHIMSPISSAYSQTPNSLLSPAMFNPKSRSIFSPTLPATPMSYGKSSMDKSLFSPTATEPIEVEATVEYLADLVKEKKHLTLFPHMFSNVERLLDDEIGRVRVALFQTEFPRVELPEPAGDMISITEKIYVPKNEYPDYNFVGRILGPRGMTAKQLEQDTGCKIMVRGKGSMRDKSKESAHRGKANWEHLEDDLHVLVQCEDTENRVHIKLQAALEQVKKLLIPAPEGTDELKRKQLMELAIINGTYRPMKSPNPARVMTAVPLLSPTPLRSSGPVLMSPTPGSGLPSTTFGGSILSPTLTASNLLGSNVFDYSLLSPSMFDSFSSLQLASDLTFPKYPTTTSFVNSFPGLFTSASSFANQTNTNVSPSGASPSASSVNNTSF
# MCL1 BIM primary: inhibitors of human MCL1 binding to BIM-BH3 peptide. GST-MCL1 / FITC-Bim-BH3 fluorescence polarization. inhibition, % at 10.9 µM. 320,000 compounds, 0.68% hits. AID 2057;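 active = inhibition above the mean inhibition of all tested compounds plus 3 SD, set per campaign, cut at about 40% in these data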;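 note: 0% = DMSO wells and 100% = unlabeled Bim-BH3 peptide control; higher means more loss of mP so more displacement of Bim peptide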
# MEX-5 binding: C. elegans MEX-5 TCR-2 RNA binding activity; 300,000 compounds, 0.38% hits; activity score (negative = inhibition of binding), % at 10 µM; MEX-5/FITC-TCR2 RNA binding, fluorescence polarization; active compounds read low; AID 1832;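 active = inhibition past about -25% in most replicates, and total fluorescence under double the plate's negative control median, limit read from the data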;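 note: 0% = DMSO and -100% = 5 µM competing unlabeled TCR2 RNA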
# Bcl-xL primary: Bcl-xL (human) inhibition; Q07817; 320,000 compounds, 0.7% hits; GST-Bcl-xL / FITC-Bim BH3 peptide fluorescence polarization; AID 2129; inhibition, % at 10.9 µM;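 active = inhibition above the mean of all tested compounds plus 3 SD, cutoff set per campaign, cut at about 30% in these data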;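 note: 0% = DMSO wells and 100% = unlabeled Bim-BH3 peptide competitor; inhibitors lower millipolarization by displacing the labeled peptide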
# EBV gp42 inh: inhibitors of Epstein-Barr virus glycoprotein 42 | Q1HVG2 | Fluorescence polarization binding assay, mP read-out | inhibition, % (tested at 21.74 µM) | 220,000 compounds, 0.42% hits; in the data active = inhibition above about 50%
# eLon inh: E. coli protease La inhibition. AID 602123. purified E. coli Lon protease, fluorescence polarization. 360,000 compounds, 0.42% hits. inhibition, % at 7.94 µM. P0A9M0; in the data active = inhibition above about 13%, passing the limit was not always enough;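 note: 0% = enzyme with probe and DMSO and 100% = no enzyme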
# Numbers without * were called inactive; i = inactive; / = no result shown.
SMILES,GLD-1 TGE inh,MCL1 BIM primary,MEX-5 binding,Bcl-xL primary,EBV gp42 inh,eLon inh
CCCn1c(SCCc2ccccc2)nc2c1c(=O)[nH]c(=O)n2C,4,2,-1,3,115*,-11
COC(=O)[C@@H](NC(=O)NC1CCN(Cc2ccccc2)CC1)C(C)C,2,0,-5,0,7,-1
C=CCN1C(=O)/C(=C/c2ccc(OCC(=O)O)cc2)S/C1=N/c1nccs1,6,-4,-1,4,-1,2
O=C1C2CC=C(Cl)CC2C(=O)N1CN(Cc1ccco1)CN1C(=O)C2CC=C(Cl)CC2C1=O (centres undefined),44*,51*,-11,45*,-2,2
C[C@@H]1CN([C@@H](C)CO)C(=O)CCCn2nncc2CO[C@@H]1CN(C)C(=O)Nc1ccc(N2CCN(C)CC2)cc1,/,/,/,/,/,-5
C[C@H](NC(=O)c1ncn(C)c1C(=O)N[C@@H](C)c1ccccc1)c1ccccc1,7,/,/,/,/,-5
Nc1c(S(=O)(=O)c2ccccc2)c2nc3ccccc3nc2n1Cc1ccco1,47*,11,2,23,62*,-54
COc1ccc(-c2nc(CS(=O)CC(=O)NCc3cccnc3)c(C)o2)cc1 (centres undefined),-1,9,-2,5,136*,-11
CN(C)c1ccc(Cl)c(NC(N)=S)c1,/,/,/,/,/,-6
CCOC(=O)C1=C(C)OC(N)=C(C#N)C1c1cc2ccccc2nc1N1CCCCC1 (centres undefined),14,33,-15,31*,27,/
CC(=O)N(C)c1ccc(N=NC2C(=O)N(C(N)=S)N=C2C)cc1 (centres undefined),5,6,-26*,6,/,11
O=C(NC(Cc1ccccc1)C(=O)N1CCN(c2ccccc2O)CC1)c1ccccc1 (centres undefined),/,/,/,/,/,7
C/C(=N\NC(=O)CN1CCN(S(=O)(=O)c2ccc(C)cc2)CC1)c1ccc(O)cc1,1,-7,0,-2,-21,-3
C/C(N)=C(/C#N)C(=O)CSc1nnc(-c2ccccc2)n1C,2,4,-2,7,-14,2
CS(=O)(=O)N1N=C(c2ccccc2)CC1c1ccc2c(c1)OCO2 (centres undefined),-5,5,4,4,91*,-80
Cc1cc(O)c(C=Nc2ccc(N3CCOCC3)cc2)c(C)c1Cl,7,3,-7,4,/,3
COc1ccc(/C=C2\N=C(c3c(-c4ccccc4)noc3C)OC2=O)cc1OC,4,7,5,6,57*,-12
CN(C)c1ccc(/C=C/C=C2/SC(=S)N(c3ccccc3)C2=O)cc1,-25,22,0,36*,-3,-92
O=C1CSC(=S)N1/N=C/c1cc(Br)c(O)c(Br)c1,-65,-43,-33*,-4,/,i
CCOC(=O)C(=C1Nc2ccccc2N1)n1c(-c2cnccn2)nc2ccccc21,/,/,/,/,/,-6
COC(=O)c1cc(C(=O)c2ccc(Cl)cc2)n2c(=O)/c(=C\N(C)C)sc12,4,-2,/,0,62*,4
Cc1cccc(-n2c(C)cc(C=C3C(=O)c4ccccc4C3=O)c2C)c1,-16,-40,-31*,-15,32,-11
O=C(NN1C(=O)c2ccccc2NC1c1ccco1)c1ccc([N+](=O)[O-])cc1 (centres undefined),2,0,0,4,-8,-6
Cc1ccc(C(=O)N2CCn3c(C)ccc3C2C)cc1 (centres undefined),15,42*,1,43*,-17,-10
Cc1cc(=O)n2[nH]c(C)c(-c3ccccc3)c2n1,-5,2,2,-5,-6,2
SMILES,GLD-1 TGE inh,MCL1 BIM primary,MEX-5 binding,Bcl-xL primary,EBV gp42 inh,eLon inh
O=C1C=C(O)c2cccc(O)c2C1=O,8,13,/,12,-24,20
CNCc1ccccc1Sc1ccc(O)c(O)c1,7,39,-54*,15,-16,17
Cc1cccc(NC(=O)c2csnn2)n1,-4,-12,0,-3,0,0
c1c2c(cc3sc(N4CCOCC4)nc13)OCCO2,1,2,0,1,-11,4
CCOC(=O)N1CCN(c2cc(NCCC(=O)O)c3c4c(onc24)-c2ccccc2C3=O)CC1,23,33,/,43*,-4,9
CN1CCCC1CCNc1ccc2sc3ccccc3c(=O)c2c1 (centres undefined),39*,31,-5,33*,/,-18
O=C(O)c1ccc2nc(-c3ccco3)c(-c3ccco3)nc2c1,/,/,-29*,/,-13,12
C=CCn1c(SCC(=O)NC2CCCC2)nc2ccccc21,/,/,/,/,/,4
COCc1cc(=O)n2[nH]c(SCc3ccccc3)nc2n1,-2,7,-2,31*,-17,4
O=C(CSc1ccc(C(F)(F)F)cc1[N+](=O)[O-])Nc1ccccc1,-6,0,0,-3,11,37*
O=C(O)c1cccc2c1C(=O)c1ccc(N3CCCCC3)cc1S2(=O)=O,-11,-2,/,16,/,-39
O=S(=O)(Nc1nc2ccccc2nc1N1CCN(c2ccccn2)CC1)c1ccc(Cl)cc1,/,/,/,/,64*,10
O=C(CSc1nc(-c2ccc(F)cc2)nc2c1Cc1ccccc1O2)Nc1ccc(C(=O)O)cc1,/,/,/,/,74*,-11
O=C(NNS(=O)(=O)c1ccc([N+](=O)[O-])cc1)c1ccccc1,/,/,/,/,/,-18
CNC(=S)NN(c1ccccc1)c1ccccc1,2,14,2,5,84*,-2
Cc1cccc(/C=C(\C#N)C(=O)Nc2ccccn2)c1,25,35,-19,37*,/,-4
O=C(NCc1ccccc1Br)c1cccc2c1C(=O)c1ccc(N3CCC(Cc4ccccc4)CC3)cc1S2(=O)=O,157*,/,/,/,/,-23
CCOc1ccccc1-c1c2cc(O)c(=O)cc-2oc2cc(O)c(O)cc12,/,/,/,/,153*,176*
Cc1nc(=O)c(-c2ccccc2)c(C)n1-c1ccc(C(=O)O)cc1,11,4,1,-2,-16,-8
CCN(CC)C(=O)Oc1ccc2c(c1)O/C(=C\c1ccco1)C2=O,-3,1,-3,2,/,-5
CCOC(=O)c1ccc2nc(C)c(CCC(C)=O)c(Cl)c2c1,5,-1,0,2,-11,20*
CN(Cc1ccccc1)Cc1ccccc1C(O)c1ccccc1 (centres undefined),/,/,/,/,/,8
Cn1c(=O)c(C(=O)Nc2ccccc2S(N)(=O)=O)c(O)c2ccccc21,1,25,2,34*,-10,-8

# Assay outcomes as filed in PubChem.
